Hedgehog inh: blocks Sonic Hedgehog signaling; Shh-LIGHT2 Gli-luciferase reporter, 30 h; inhibition, % (no concentration beside the values); 22,000 tested, 2.1% active; AID 2313;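 active = mean inhibition across valid replicates above about 65%, limit read from the data; inconclusive = mean under the limit, yet half or more replicates past it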;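 note: pathway switched on by Shh-conditioned medium diluted 1 in 25 in low serum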
PD-1 reversal: activators reversing PD-1 mediated T-cell inhibition. primary human CD4 T cells, PD-L1 beads, CellTiter-Glo 96 h. AID 2316. activation, % (test concentration not listed). 29,000 tested, under 10 active; call rule not given here;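 note: 0% = median vehicle wells and 100% = positive control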
NOMO-1 viab: STK33 inhibitor candidate reducing NOMO-1 cell viability | AID 2330 | 37,000 tested, 7.5% active | inhibition, % (concentration not given with the values) | NOMO-1 AML viability, CellTiter-Glo luminescence, 72 h; in the data active = inhibition above about 80%; inconclusive = no clear call, values can overlap the other calls
An asterisk follows results filed as active; ? = inconclusive; nt = no result shown. Shown are actives, neighbours in structure and some others; about 7.7% of the full set was active somewhere.

SMILES	Hedgehog inh	PD-1 reversal	NOMO-1 viab
COc1ccc(NC(=O)Nc2ccc3c(c2)CC(=O)N([C@H](C)CO)C[C@@H](C)[C@H](CN(C)Cc2ccc(Cl)c(Cl)c2)O3)cc1	0	nt	85*
Cc1cccc(N2C(=O)CC(SCc3nc4ccccc4[nH]3)C2=O)c1 (configuration not stated)	nt	-2	16
C[C@H](CO)N1C[C@H](C)[C@@H](CN(C)Cc2ccncc2)Oc2c(NC(=O)c3cnccn3)cccc2C1=O	70*	nt	7
COc1ccc(-c2csc(NC(=O)c3cc(-c4ccc(C)o4)nc4ccccc34)c2C#N)cc1OC	nt	nt	21
CC(C)NC(=O)N(C)C[C@@H]1Oc2c(NC(=O)Nc3ccc(C(F)(F)F)cc3)cccc2C(=O)N([C@@H](C)CO)C[C@H]1C	?	nt	15
COc1cc2c(cc1NC(=O)CCOc1ccc(C)cc1)oc1ccccc12	nt	nt	4
Cc1ccc(S(=O)(=O)N(C)C[C@@H]2Oc3ccc(NC(=O)Nc4ccc(C(F)(F)F)cc4)cc3C(=O)N([C@H](C)CO)C[C@H]2C)cc1	-5	-1	97*
O=C(Oc1ccc2cc(OC(=O)c3ccccc3)ccc2c1)c1ccccc1	nt	0	-3
N#Cc1c(NC(=O)CCn2cnc3ccccc3c2=O)sc2c1CCC2	nt	nt	8
C[C@@H]1CN([C@H](C)CO)C(=O)c2cccc(NC(=O)c3ccc(-c4nccs4)cc3)c2O[C@H]1CN(C)CC1CCCCC1	-14	nt	87*
C[C@H]1CN([C@@H](C)CO)C(=O)Cc2cc(NC(=O)CCCCCC(=O)Nc3ccccc3N)ccc2O[C@H]1CN(C)Cc1ccc(Cl)c(Cl)c1	nt	2	127*
O=C(Nc1ccccc1C(F)(F)F)C1Sc2nnc(-c3ccccc3)n2NC1c1ccc(F)cc1 (configuration not stated)	20	-2	48
C[C@@H]1CN([C@H](C)CO)C(=O)c2cc(NS(=O)(=O)c3ccc(F)cc3)ccc2O[C@H]1CN(C)Cc1ccc(C(=O)Nc2ccccc2N)cc1	nt	-2	58
COc1ccc(CN(C)C[C@@H]2Oc3ccc(NC(=O)Nc4ccc(C(F)(F)F)cc4)cc3CC(=O)N([C@H](C)CO)C[C@@H]2C)cc1	nt	-1	118*
Cc1ccc(S(=O)(=O)N(C)C[C@@H]2Oc3ccc(NC(=O)Nc4ccc(F)cc4)cc3C(=O)N([C@@H](C)CO)C[C@H]2C)cc1	-12	-1	33
C[C@@H]1CN([C@@H](C)CO)C(=O)c2cccc(NC(=O)c3ccc(-c4nccs4)cc3)c2O[C@H]1CN(C)Cc1ccc(Oc2ccccc2)cc1	28	-1	111*
C[C@@H]1O[C@@H](O[C@@H]2[C@@H](O)[C@H](O[C@@H]3[C@@H](O)[C@H](C)O[C@@H](O[C@H]4[C@H](O[C@H]5CC[C@@]6(C)C(CC[C@]7(C)C6CC=C6[C@@H]8CC(C)(C)CC[C@]8(C(=O)O)CC[C@]67C)[C@]5(C)CO)OC[C@H](O)[C@@H]4O)[C@@H]3O)O[C@H](CO)[C@H]2O[C@@H]2O[C@H](CO)[C@@H](O[C@@H]3OC[C@@H](O)[C@H](O)[C@H]3O)[C@H](O)[C@H]2O)[C@H](O)[C@H](O)[C@H]1O (some centres not stated)	78*	-6	114*
C[C@@H]1CN([C@@H](C)CO)C(=O)c2cc(NC(=O)Cc3cn(C)c4ccccc34)ccc2O[C@H]1CN(C)Cc1ccc(-c2ccccc2)cc1	-7	0	26
O=C(CSCc1c(Cl)cccc1Cl)Nc1cccnc1	nt	-2	18
CCC(=O)Nc1cccc(NC(=O)COc2c(C)cc(C)cc2Br)c1	nt	nt	25
COc1ccc(C(=O)CSc2nnc(-c3ccc(C)cc3)n2-c2ccc(C)cc2)cc1	nt	nt	4
Cc1nc(SCC(=O)Nc2ccccc2)n[nH]1	nt	1	-4
COc1ccccc1CC(=O)Nc1ccc(-c2nnc(-c3ccccc3)o2)cc1	nt	nt	35
O=C(COC(=O)c1ccc(Br)cc1)c1ccc(Br)cc1	nt	1	19
C[C@@H]1CN([C@@H](C)CO)C(=O)c2cccc(NC(=O)Nc3ccc(C(F)(F)F)cc3)c2O[C@H]1CN(C)Cc1ccc2c(c1)OCO2	6	-7	85*
SMILES	Hedgehog inh	PD-1 reversal	NOMO-1 viab
O=C(Oc1cccc(OC(=O)c2ccccc2F)c1)c1ccccc1F	nt	1	26
CC1(C)C=Cc2c(cc3occ(-c4ccc5c(c4)OCO5)c(=O)c3c2O)O1	56	nt	47
COc1ccc2c(c1)CCC1C2CC[C@@]2(C)C1CC[C@@H]2O (some centres not stated)	5	nt	6
CC1(C)CC[C@@]2(C(=O)O[C@@H]3O[C@H](CO)[C@@H](O)[C@H](O)[C@H]3O)C(C1)C1=CCC3[C@@]4(C)CC[C@@H](O[C@@H]5O[C@H](CO)[C@@H](O)[C@H](O)[C@H]5O[C@@H]5O[C@H](CO)[C@@H](O)[C@H](O)[C@H]5O)C(C)(C)C4CC[C@@]3(C)[C@]1(C)C[C@H]2O (some centres not stated)	-39	2	7
COc1c(Cc2ccccc2O)c(O)c(Cc2ccccc2O)c(O)c1C(=O)CCc1ccccc1	89*	-1	106*
NC(=O)CN(Cc1ccc(F)cc1)S(=O)(=O)c1ccc(Cl)cc1	nt	2	4
CC(C)(CCO[C@@H]1O[C@H](CO[C@@H]2OC[C@@H](O)[C@H](O)[C@H]2O)[C@@H](O)[C@H](O)[C@H]1O)C[C@@H]1C(C(=O)O)=CC[C@]2(C(=O)O)C1=CCC1[C@@]3(C)CC[C@H](O[C@@H]4O[C@H](CO[C@@H]5O[C@H](CO)[C@@H](O)[C@H](O)[C@H]5O)[C@@H](O)[C@H](O)[C@H]4O)C(C)(C)C3CC[C@]12C (some centres not stated)	106*	nt	nt
CC(C)NC(=O)N(C)C[C@H]1Oc2c(NC(=O)Nc3ccc(C(F)(F)F)cc3)cccc2C(=O)N([C@H](C)CO)C[C@H]1C	-15	-3	115*
CC1(C)CC[C@]2(C(=O)O[C@@H]3O[C@H](CO)[C@@H](O)[C@H](O)[C@H]3O)CC[C@]3(C)C(=CCC4[C@@]5(C)CC[C@H](OC6O[C@H](CO)[C@@H](O)[C@H](O[C@@H]7O[C@H](CO)[C@@H](O)[C@H](O)[C@H]7O)[C@H]6O)C(C)(C)C5CC[C@]43C)[C@@H]2C1 (some centres not stated)	26	nt	nt
Cc1cccc(-n2ncc3ccccc3c2=O)c1	-61	-1	0
Cc1ccc(-n2sc3ccccc3c2=O)cc1	10	-6	141*
CCc1cc(-c2[nH]ncc2-c2nc(C)cs2)c(O)cc1OC(C)C(=O)NN (configuration not stated)	59	0	21
CC1Oc2c3c(c4c(-c5ccccc5)cc(=O)oc4c2C(=O)C1C)OC(C)(C)C=C3 (configuration not stated)	59	nt	nt
C[C@@H]1CN([C@@H](C)CO)C(=O)c2cc(NC(=O)Cc3cn(C)c4ccccc34)ccc2O[C@H]1CN(C)Cc1ccc(C(F)(F)F)cc1	-2	-1	91*
C=CCSc1nnc2c(n1)OC(c1ccc(-c3ccc(F)cc3)o1)N(C(C)=O)c1ccccc1-2 (configuration not stated)	9	0	35
O=C1c2oc3ccccc3c(=O)c2C(c2cccc(Oc3ccccc3)c2)N1CCCO (configuration not stated)	nt	nt	8
COc1ccc(NC(=O)CSc2nc(C)cc(C)n2)cc1	nt	-1	-9
C[C@@H]1CN([C@H](C)CO)C(=O)c2cccc(NC(=O)c3cnccn3)c2O[C@H]1CN(C)Cc1ccc(C(=O)Nc2ccccc2N)cc1	nt	0	?
C[C@H](CO)N1C[C@H](C)[C@H](CN(C)C(=O)Nc2ccc(F)cc2)Oc2c(NC(=O)CCCCCC(=O)Nc3ccccc3N)cccc2C1=O	nt	0	23
COc1ccc(S(=O)(=O)N(C)C[C@H]2Oc3c(NC(=O)CCCCCC(=O)Nc4ccccc4N)cccc3C(=O)N([C@H](C)CO)C[C@@H]2C)cc1	nt	-2	45
Cc1ccc(OCC(=O)Nc2cccc(-c3nc4ccccc4[nH]3)c2)cc1	nt	0	7
Cc1ccc(-n2c(Cn3ncc4ccccc4c3=O)n[nH]c2=S)cc1	nt	nt	-3
CCn1c(SCC(=O)Nc2cccc(C)c2C)nnc1-c1cccs1	nt	-1	27
C[C@@H]1CN([C@@H](C)CO)C(=O)c2cc(NC(=O)Nc3ccc(C(F)(F)F)cc3)ccc2O[C@@H]1CN(C)C(=O)Nc1ccc(C(F)(F)F)cc1	31	-6	114*

Assay outcomes as filed in PubChem.
